The supplement of paper PMC11732987, “Enantioselective OTUD7B fragment discovery through chemoproteomics screening and high-throughput optimisation” (Communications Chemistry, 2025)

Assays:
Assay in all cases: log2 ratio of Biotin-Ahx-Ub-VS probe labelling (fragment/DMSO); higher = less target engagement (more negative = stronger competition), active = hit call of the paper (q ≤ 0.05, log2 ratio ≤ -1)
Conditions in all cases: compound concentration: 200 uM; treatment time: 3 h
[1] = target: T1, USP42 (UniProt Q9H9J4)
T1 sequence (whole entry): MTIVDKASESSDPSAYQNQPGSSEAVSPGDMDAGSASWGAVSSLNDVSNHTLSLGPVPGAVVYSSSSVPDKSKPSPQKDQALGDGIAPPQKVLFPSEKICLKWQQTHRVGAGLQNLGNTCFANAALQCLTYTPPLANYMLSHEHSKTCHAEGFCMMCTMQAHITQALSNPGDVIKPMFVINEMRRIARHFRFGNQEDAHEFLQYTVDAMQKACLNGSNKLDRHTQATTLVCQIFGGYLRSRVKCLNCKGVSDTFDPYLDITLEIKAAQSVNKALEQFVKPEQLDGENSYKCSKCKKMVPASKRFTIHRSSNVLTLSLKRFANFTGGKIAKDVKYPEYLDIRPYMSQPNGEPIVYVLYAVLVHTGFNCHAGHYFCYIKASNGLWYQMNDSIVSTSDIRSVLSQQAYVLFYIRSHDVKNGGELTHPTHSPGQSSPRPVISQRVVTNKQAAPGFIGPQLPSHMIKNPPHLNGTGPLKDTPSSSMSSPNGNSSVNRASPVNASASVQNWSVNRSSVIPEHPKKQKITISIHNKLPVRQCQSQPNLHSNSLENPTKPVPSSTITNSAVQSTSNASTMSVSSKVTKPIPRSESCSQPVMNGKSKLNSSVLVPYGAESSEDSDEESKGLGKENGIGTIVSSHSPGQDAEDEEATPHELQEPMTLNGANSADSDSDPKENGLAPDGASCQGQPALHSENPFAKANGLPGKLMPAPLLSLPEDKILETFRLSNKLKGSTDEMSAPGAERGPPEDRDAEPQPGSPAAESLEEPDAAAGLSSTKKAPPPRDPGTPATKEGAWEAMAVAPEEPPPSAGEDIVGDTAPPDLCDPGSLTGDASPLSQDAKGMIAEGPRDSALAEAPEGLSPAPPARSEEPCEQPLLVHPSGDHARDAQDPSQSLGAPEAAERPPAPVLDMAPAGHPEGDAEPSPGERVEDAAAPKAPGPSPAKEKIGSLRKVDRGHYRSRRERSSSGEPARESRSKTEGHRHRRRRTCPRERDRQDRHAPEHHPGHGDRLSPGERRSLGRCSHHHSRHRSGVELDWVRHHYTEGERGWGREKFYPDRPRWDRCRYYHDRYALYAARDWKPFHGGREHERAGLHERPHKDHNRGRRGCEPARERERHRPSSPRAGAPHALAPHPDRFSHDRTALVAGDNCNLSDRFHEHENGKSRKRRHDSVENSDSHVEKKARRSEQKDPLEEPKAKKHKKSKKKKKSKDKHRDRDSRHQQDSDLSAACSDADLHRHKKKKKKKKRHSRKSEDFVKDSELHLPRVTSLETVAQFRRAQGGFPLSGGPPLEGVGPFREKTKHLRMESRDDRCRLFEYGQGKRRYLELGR
Procedure, shortened: (§1)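 Fragment (200 µM) or vehicle was incubated for 3 h with triplicate HEK293T lysate samples of 495 µg, which were then treated with Biotin-Ahx-Ub-VS at 0.5 µM final for 1 h. Labelled DUBs were enriched on NeutrAvidin, digested with LysC and trypsin, and analysed by diaPASEF LC-MS/MS. Values are average log2 fragment/vehicle ratios from an unpaired t-test on global-median-normalised Spectronaut label-free quantities, using proteins with ≥2 unique peptides.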

[2] = target: USP46 (UniProt P62068)
Procedure, shortened: as §1

[3] = target: T2, USP47 (UniProt Q96K76)
T2 sequence (whole entry): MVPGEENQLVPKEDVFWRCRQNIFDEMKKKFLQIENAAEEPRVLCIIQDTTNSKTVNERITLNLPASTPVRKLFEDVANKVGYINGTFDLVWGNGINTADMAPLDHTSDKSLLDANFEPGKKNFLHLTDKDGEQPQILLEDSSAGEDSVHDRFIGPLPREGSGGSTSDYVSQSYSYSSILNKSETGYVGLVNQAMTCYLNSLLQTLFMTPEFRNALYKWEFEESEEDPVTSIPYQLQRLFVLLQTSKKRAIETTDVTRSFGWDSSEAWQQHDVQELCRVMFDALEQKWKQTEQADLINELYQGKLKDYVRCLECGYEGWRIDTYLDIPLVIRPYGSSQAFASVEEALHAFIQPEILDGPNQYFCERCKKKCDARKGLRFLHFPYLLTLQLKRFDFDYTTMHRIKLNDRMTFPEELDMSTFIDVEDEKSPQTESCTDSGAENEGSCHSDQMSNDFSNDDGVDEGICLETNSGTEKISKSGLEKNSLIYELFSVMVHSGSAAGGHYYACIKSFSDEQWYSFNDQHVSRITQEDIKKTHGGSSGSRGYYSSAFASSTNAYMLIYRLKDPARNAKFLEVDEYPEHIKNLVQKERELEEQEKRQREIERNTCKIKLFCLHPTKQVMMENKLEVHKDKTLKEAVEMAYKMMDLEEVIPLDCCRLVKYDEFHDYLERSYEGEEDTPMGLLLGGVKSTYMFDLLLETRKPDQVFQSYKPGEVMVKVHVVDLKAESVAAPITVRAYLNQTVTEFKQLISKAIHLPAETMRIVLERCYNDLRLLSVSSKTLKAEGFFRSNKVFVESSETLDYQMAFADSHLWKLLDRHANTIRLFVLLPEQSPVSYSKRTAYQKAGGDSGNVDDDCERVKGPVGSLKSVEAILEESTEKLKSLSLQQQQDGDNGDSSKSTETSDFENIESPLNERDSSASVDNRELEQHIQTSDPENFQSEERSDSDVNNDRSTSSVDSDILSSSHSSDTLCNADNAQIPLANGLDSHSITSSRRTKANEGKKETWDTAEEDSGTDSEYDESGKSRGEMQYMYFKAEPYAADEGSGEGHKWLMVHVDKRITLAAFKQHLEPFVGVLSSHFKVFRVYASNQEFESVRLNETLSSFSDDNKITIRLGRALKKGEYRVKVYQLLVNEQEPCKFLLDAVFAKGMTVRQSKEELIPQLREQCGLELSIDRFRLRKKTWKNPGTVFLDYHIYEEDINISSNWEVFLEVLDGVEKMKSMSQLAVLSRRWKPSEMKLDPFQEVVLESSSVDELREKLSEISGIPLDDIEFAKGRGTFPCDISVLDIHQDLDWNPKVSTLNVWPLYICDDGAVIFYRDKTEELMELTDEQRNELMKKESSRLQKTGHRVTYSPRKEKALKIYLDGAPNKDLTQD
Procedure, shortened: as §1

[4] = target: T3, USP48 (UniProt Q86UV5)
T3 sequence (whole entry): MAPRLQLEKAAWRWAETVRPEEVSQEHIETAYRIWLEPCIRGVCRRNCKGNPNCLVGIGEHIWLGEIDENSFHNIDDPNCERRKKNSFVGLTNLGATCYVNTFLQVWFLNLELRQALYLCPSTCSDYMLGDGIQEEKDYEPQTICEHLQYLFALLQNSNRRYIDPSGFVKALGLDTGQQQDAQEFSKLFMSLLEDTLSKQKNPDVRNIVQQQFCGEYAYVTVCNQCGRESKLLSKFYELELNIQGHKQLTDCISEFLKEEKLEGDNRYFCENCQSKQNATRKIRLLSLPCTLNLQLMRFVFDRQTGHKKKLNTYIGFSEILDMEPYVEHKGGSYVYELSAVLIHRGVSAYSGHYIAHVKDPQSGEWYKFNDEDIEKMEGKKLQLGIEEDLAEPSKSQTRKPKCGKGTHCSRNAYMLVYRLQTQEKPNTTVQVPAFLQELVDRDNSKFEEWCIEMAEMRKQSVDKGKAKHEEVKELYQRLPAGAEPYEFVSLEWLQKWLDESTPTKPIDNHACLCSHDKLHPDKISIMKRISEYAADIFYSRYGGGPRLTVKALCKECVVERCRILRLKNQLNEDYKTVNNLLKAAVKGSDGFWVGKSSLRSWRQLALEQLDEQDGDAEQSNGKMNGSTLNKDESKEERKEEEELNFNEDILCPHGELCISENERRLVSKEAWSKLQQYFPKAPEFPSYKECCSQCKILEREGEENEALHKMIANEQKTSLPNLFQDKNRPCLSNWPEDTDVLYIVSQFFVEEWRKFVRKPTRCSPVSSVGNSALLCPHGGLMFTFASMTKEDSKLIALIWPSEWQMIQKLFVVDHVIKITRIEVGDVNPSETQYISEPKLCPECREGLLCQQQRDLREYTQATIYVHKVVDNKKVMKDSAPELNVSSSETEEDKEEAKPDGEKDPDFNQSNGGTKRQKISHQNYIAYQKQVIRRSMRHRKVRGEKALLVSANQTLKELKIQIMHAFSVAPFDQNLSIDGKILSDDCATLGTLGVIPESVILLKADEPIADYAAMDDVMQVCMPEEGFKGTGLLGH
Procedure, shortened: as §1

[5] = target: T4, USP5 (UniProt P45974)
T4 sequence (whole entry): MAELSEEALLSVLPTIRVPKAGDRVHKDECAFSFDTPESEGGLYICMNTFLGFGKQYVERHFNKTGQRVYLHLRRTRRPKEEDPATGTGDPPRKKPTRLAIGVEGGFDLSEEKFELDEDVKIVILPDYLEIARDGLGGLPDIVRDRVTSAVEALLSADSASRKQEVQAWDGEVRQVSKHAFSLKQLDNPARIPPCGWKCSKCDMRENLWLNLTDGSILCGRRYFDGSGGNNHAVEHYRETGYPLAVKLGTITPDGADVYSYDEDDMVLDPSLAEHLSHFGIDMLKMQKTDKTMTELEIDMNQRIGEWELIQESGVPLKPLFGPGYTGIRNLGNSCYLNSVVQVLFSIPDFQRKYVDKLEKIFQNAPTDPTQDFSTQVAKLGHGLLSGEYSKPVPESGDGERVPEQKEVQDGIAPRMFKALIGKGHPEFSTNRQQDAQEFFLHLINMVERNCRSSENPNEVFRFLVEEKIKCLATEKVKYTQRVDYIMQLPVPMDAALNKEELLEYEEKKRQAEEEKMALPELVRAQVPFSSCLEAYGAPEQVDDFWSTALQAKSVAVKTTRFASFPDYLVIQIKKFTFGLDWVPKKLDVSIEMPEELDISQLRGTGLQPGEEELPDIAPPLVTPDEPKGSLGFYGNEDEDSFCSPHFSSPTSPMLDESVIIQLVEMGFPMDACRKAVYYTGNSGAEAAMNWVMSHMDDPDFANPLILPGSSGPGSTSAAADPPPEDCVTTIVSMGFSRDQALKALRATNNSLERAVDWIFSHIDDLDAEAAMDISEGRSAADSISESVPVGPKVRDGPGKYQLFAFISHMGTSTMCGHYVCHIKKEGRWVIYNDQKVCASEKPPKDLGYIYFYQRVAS
Procedure, shortened: as §1

[6] = target: USP54 (UniProt Q70EL1)
Procedure, shortened: as §1

[7] = target: USP7 (UniProt Q93009)
Procedure, shortened: as §1

[8] = target: T5, USP8 (UniProt P40818)
T5 sequence (whole entry): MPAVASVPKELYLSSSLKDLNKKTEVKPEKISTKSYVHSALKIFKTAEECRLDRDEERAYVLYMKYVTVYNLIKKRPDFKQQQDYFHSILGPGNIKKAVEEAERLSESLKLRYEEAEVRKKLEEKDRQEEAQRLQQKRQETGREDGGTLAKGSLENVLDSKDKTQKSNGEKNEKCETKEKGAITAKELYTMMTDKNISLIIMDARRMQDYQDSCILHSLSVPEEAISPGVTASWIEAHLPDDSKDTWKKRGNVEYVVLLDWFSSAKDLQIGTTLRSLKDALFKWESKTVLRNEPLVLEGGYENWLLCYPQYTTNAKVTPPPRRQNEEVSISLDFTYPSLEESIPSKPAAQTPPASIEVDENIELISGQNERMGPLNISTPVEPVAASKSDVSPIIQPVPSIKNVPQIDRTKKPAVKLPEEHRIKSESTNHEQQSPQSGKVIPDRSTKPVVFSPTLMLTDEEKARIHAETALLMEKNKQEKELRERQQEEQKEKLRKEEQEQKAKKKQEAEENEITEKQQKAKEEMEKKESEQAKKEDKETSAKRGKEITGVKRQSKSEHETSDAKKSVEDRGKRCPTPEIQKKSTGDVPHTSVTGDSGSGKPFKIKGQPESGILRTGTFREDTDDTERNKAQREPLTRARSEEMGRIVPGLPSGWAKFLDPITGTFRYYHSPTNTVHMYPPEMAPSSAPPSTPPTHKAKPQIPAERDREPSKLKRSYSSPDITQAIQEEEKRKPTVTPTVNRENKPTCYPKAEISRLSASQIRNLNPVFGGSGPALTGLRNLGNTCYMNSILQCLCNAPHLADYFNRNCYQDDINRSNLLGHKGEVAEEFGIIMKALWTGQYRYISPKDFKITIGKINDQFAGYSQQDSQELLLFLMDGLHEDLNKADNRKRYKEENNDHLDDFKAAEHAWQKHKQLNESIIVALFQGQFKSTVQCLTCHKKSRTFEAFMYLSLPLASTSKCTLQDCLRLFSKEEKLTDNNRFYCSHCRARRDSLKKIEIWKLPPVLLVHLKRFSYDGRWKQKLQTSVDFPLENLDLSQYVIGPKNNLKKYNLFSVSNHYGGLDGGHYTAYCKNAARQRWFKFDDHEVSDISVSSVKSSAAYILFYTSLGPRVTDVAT
Procedure, shortened: as §1

Measured: log2 ratio of Biotin-Ahx-Ub-VS probe labelling

USP46, sequence (P62068 whole entry): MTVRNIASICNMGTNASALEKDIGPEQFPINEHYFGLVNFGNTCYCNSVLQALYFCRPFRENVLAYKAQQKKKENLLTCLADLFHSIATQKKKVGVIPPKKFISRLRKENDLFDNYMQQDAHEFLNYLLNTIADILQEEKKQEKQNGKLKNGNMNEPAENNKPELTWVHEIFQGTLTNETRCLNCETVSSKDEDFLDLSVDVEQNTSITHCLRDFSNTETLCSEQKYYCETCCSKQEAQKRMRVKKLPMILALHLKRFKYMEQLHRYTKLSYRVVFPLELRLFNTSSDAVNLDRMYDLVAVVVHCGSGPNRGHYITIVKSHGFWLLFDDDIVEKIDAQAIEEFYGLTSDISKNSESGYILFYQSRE
USP7, sequence (Q93009 whole entry, looked up): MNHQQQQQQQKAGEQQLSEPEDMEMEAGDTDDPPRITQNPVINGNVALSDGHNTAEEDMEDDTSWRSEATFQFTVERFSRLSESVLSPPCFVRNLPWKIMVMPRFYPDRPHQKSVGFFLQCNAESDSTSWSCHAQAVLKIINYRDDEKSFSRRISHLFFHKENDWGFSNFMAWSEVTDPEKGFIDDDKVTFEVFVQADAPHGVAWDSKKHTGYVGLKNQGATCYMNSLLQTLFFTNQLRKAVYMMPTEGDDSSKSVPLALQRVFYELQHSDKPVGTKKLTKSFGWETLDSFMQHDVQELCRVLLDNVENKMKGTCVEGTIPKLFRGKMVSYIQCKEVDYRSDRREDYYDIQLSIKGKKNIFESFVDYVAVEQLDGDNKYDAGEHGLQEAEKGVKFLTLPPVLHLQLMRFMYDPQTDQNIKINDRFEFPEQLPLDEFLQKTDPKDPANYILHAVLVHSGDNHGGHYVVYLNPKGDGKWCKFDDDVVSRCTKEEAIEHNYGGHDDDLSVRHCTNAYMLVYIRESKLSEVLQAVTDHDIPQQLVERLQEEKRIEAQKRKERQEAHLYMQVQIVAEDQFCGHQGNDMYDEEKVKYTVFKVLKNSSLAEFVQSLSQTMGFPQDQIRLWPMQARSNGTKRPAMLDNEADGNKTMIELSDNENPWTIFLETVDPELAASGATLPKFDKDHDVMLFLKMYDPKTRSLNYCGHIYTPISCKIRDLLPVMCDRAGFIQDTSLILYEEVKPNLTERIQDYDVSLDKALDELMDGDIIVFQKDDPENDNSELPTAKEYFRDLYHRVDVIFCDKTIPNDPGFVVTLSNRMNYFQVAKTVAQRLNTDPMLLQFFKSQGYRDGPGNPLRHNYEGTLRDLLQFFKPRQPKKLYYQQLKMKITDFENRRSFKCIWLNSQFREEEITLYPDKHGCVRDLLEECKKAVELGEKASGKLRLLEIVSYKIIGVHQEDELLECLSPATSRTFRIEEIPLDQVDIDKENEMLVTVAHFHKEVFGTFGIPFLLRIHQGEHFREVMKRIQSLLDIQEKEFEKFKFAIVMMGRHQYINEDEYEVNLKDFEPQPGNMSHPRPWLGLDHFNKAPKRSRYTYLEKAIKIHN
USP54, sequence (Q70EL1 whole entry): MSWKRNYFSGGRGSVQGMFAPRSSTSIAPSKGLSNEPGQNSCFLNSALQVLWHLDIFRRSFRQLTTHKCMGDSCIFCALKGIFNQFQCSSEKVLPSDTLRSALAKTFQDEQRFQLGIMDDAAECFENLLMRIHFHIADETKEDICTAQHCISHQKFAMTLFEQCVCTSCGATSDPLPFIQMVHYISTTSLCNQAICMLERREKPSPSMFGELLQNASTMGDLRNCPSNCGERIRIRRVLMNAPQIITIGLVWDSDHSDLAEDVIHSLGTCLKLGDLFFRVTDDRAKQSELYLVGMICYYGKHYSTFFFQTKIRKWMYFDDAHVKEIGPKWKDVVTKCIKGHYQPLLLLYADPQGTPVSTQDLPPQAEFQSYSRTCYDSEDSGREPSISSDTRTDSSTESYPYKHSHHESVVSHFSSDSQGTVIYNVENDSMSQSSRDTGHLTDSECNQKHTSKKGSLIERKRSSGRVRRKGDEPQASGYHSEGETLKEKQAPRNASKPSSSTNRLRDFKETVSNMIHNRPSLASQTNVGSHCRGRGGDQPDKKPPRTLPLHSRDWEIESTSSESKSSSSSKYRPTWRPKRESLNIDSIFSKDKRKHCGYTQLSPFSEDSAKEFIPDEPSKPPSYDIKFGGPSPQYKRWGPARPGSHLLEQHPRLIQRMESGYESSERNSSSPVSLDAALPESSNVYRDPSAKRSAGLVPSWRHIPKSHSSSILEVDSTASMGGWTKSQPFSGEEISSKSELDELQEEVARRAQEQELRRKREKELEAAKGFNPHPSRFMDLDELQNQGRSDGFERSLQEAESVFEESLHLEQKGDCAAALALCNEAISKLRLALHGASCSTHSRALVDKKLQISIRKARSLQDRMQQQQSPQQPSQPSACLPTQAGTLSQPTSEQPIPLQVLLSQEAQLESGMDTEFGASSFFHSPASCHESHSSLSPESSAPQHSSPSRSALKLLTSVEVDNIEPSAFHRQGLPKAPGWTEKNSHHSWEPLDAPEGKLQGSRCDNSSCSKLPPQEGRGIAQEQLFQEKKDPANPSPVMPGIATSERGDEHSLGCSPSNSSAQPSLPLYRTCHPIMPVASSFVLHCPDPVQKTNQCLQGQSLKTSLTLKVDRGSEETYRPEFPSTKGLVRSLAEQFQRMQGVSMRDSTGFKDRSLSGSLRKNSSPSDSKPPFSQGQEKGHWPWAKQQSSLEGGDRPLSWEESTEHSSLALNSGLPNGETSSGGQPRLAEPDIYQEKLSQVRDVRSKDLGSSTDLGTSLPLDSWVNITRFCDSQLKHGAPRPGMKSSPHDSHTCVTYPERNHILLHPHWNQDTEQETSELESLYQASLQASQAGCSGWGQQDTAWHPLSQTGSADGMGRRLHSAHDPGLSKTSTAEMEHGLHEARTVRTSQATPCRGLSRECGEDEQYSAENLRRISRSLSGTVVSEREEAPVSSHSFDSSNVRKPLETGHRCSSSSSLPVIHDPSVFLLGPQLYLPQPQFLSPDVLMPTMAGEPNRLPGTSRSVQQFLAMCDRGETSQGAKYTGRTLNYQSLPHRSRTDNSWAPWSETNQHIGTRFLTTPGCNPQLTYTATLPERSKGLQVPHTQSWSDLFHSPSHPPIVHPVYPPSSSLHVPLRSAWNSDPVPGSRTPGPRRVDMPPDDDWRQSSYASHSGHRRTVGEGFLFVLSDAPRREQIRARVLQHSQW

O=C(CCl)NCc1cccc(N2CCCC2=O)c1
inactive: [1] -0.175 | [2] 0.179 | [3] 0.109 | [4] -0.0848 | [5] 0.238 | [6] 0.342 | [7] -0.0593 | [8] -0.147
